Nine molecules from PubChem BioAssay (NCI) can be followed below.

Test systems include K-562 leukemia; MALME-3M melanoma; MDA-MB-231 breast; RXF 393 renal; SF-268 CNS; SF-295 CNS; SF-539 CNS; UACC-257 melanoma; M14 melanoma; HCT-15 colon; HT29 colon; SNB-75 CNS; SNB-19 CNS; U251 CNS; PC-3 prostate; UACC-62 melanoma; SK-MEL-2 melanoma; SK-MEL-5 melanoma; SK-MEL-28 melanoma.
Holding throughout (assay): NCI-60 one-dose screen, 48 h (100 = growth as untreated, 0 = no growth, -100 = all killed)
Conditions in all cases: 10 µM unless noted

Structures are written as SMILES. Compounds without any hit were thinned out: in the full panel of roughly 83,000, 20% have a hit.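 Each cell line was grown in a 96-well plate and treated with one concentration of compound for 48 hours. Values below 10 were considered active.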 Values without a mark were called inactive. The source made the active and inactive calls.

With `O=c1/c(=C\c2ccc(-c3ccccc3)o2)sc2nc(-c3ccccc3)nn12`, the growth with K-562 leukemia was 102%; in the assay on MALME-3M melanoma it was 102%; in the assay on MDA-MB-231 breast it was 97.9%; in the assay with RXF 393 renal, 115%; with SF-268 CNS, 96.8%; in the assay with SF-295 CNS, 105%. The growth was 105% with SF-539 CNS; 106% with UACC-257 melanoma; 100% with M14 melanoma; 91.8% in the assay with HCT-15 colon; 102% in the assay with HT29 colon; 99.8% in the assay on SNB-75 CNS. Further, the growth with SNB-19 CNS was 93.3%; with U251 CNS, 98.8%; in the assay on PC-3 prostate it was 95.7%; in the assay on UACC-62 melanoma, 98.7%; in the assay on SK-MEL-2 melanoma, 114%.
On to `O=C1c2c(c3c4cc(Br)ccc4[nH]c3c3ccc4ccccc4c23)C(=O)N1CCO`, for which the growth with K-562 leukemia is 71.6%; in the assay on MALME-3M melanoma, 103%; in the assay on MDA-MB-231 breast, 75.3%; with RXF 393 renal, 107%; in the assay with SF-268 CNS, 105%; with SF-295 CNS, 91.8%. Also, the growth in the assay with SF-539 CNS is 90.9%; in the assay on UACC-257 melanoma, 97.4%; with M14 melanoma, 103%; in the assay with HCT-15 colon it was 72.8%; with HT29 colon, 89.9%; with SNB-75 CNS it was 128%. In addition, the growth with SNB-19 CNS was 85.6%; with PC-3 prostate, 83.3%; with SK-MEL-5 melanoma, 100%; in the assay on UACC-62 melanoma it was 72.6%; in the assay with SK-MEL-28 melanoma, 99.8%; with SK-MEL-2 melanoma it was 110%.
Regarding `Cc1cc(C(=O)Nc2sc3c(c2C(N)=O)CCC(=O)C3)ccc1OCCN1CCCCC1`, the growth in the assay on K-562 leukemia is 53.2%; in the assay with MALME-3M melanoma, 102%; with MDA-MB-231 breast, 101%; in the assay with RXF 393 renal, 112%; with SF-268 CNS, 99.4%; in the assay on SF-295 CNS, 113%. The growth in the assay with SF-539 CNS was 94.2%; in the assay on UACC-257 melanoma it was 107%; in the assay on M14 melanoma, 108%; in the assay with HCT-15 colon, 83.3%; in the assay on HT29 colon it was 96.2%; in the assay on SNB-75 CNS, 95.2%. Also, the growth in the assay with SNB-19 CNS is 102%; with U251 CNS, 96.8%; in the assay with PC-3 prostate, 88.6%; in the assay on UACC-62 melanoma, 100%; in the assay with SK-MEL-28 melanoma it was 115%; with SK-MEL-2 melanoma, 106%.
As for `C#Cc1nc(C2=C(C)/C(=N/OCc3ccccc3)CC2)cs1`, the growth with K-562 leukemia was 75.5%; in the assay on MALME-3M melanoma it was -44% (active); in the assay on MDA-MB-231 breast, -39.2% (active); in the assay with RXF 393 renal, 33.6%; in the assay with SF-268 CNS, 0.651% (active); in the assay on SF-295 CNS, -84% (active). Further, the growth in the assay with SF-539 CNS was -86.5% (active); with UACC-257 melanoma it was 84.4%; with M14 melanoma, 75.4%; in the assay on HCT-15 colon, 53.4%; with HT29 colon, 67%; in the assay on SNB-75 CNS it was -88.4% (active). Also, the growth in the assay with SNB-19 CNS is 72.8%; with PC-3 prostate, 82.3%; with UACC-62 melanoma, 62.5%; with SK-MEL-28 melanoma, 94.6%; with SK-MEL-2 melanoma it was 98.7%.
As to `C=CCn1c(SCC(=O)c2ccccc2)nnc1-c1c[nH]c2ccccc12`, the growth in the assay with K-562 leukemia was 92.6%; in the assay on MALME-3M melanoma, 86.6%; with MDA-MB-231 breast, 88.8%; with RXF 393 renal, 102%; with SF-268 CNS, 102%; in the assay on SF-295 CNS it was 96.2%. Moreover, the growth in the assay on SF-539 CNS is 97.3%; with UACC-257 melanoma, 97.9%; with M14 melanoma, 97.7%; in the assay on HCT-15 colon it was 96%; with HT29 colon it was 112%; in the assay with SNB-75 CNS it was 96.4%. Further, the growth with SNB-19 CNS was 98.3%; in the assay on PC-3 prostate, 89.1%; in the assay with SK-MEL-5 melanoma, 96.6%; in the assay on UACC-62 melanoma it was 81.5%; in the assay with SK-MEL-28 melanoma, 105%; in the assay with SK-MEL-2 melanoma, 105%.
As to `COc1ccc(C(=O)c2cc(C(=O)/C=C/c3c(Cl)cccc3Cl)c3cc(C)ccn23)cc1`, the growth in the assay with K-562 leukemia was 94.2%; in the assay with MALME-3M melanoma, 97.1%; in the assay on MDA-MB-231 breast, 96.9%; with RXF 393 renal, 108%; in the assay with SF-268 CNS, 98%; with SF-295 CNS, 101%. For the same molecule, the growth in the assay with SF-539 CNS is 94.6%; with UACC-257 melanoma it was 102%; with M14 melanoma, 99.5%; in the assay with HCT-15 colon, 99.9%; in the assay with HT29 colon, 103%; with SNB-75 CNS, 76.7%. Further, the growth is 98.8% in the assay with SNB-19 CNS; 91.3% in the assay on PC-3 prostate; 94% with UACC-62 melanoma; 108% with SK-MEL-28 melanoma; 101% in the assay with SK-MEL-2 melanoma.
Turning to `N#Cc1nc(-c2ccccc2)oc1N1CC[C@@H](CO)C1`, the growth in the assay with K-562 leukemia was 96%; in the assay on MALME-3M melanoma, 110%; in the assay on MDA-MB-231 breast, 99.1%; in the assay with RXF 393 renal, 118%; with SF-268 CNS, 105%; in the assay with SF-295 CNS it was 97.1%. Further, the growth was 102% with SF-539 CNS; 110% with UACC-257 melanoma; 103% in the assay with M14 melanoma; 100% in the assay on HCT-15 colon; 107% in the assay with HT29 colon; 98.3% in the assay with SNB-75 CNS. In addition, the growth in the assay with SNB-19 CNS is 94%; with PC-3 prostate, 92.2%; with SK-MEL-5 melanoma it was 99.6%; in the assay with UACC-62 melanoma, 92.4%; in the assay on SK-MEL-2 melanoma, 110%.
Regarding `CCOC(=O)c1sc(NCC(=O)Nc2cccc([N+](=O)[O-])c2)c(C(=O)OCC)c1C`, the growth was 5.97% (active) in the assay on K-562 leukemia; -63.7% (active) in the assay with MALME-3M melanoma; -24.5% (active) in the assay with MDA-MB-231 breast; -74% (active) with RXF 393 renal; -25% (active) in the assay with SF-268 CNS; -77.5% (active) with SF-295 CNS. For the same molecule, the growth was -35.1% (active) with SF-539 CNS; -6.79% (active) with UACC-257 melanoma; -73% (active) with M14 melanoma; 2.01% (active) in the assay with HCT-15 colon; -42.7% (active) in the assay on HT29 colon; -6.96% (active) with SNB-19 CNS. Moreover, the growth in the assay with U251 CNS is -7.36% (active); with PC-3 prostate it was -9.82% (active); in the assay with UACC-62 melanoma, -72.4% (active); with SK-MEL-28 melanoma, -30.9% (active); with SK-MEL-2 melanoma it was -24% (active).
For `C=CCSc1ccc2c(c1)C(N1CCNCC1)=Nc1ccccc1O2`, the growth is 29.3% [8.25 µM] with K-562 leukemia; 86.6% [8.25 µM] in the assay with MALME-3M melanoma; 77.8% [8.25 µM] in the assay on MDA-MB-231 breast; 63% [8.25 µM] with RXF 393 renal; 74.8% [8.25 µM] with SF-268 CNS; 85.1% [8.25 µM] with SF-295 CNS. In addition, the growth in the assay on SF-539 CNS was 74.1% [8.25 µM]; with UACC-257 melanoma, 83% [8.25 µM]; in the assay on M14 melanoma it was 83.4% [8.25 µM]; in the assay with HCT-15 colon, 85.3% [8.25 µM]; in the assay with HT29 colon, 44.2% [8.25 µM]; in the assay with SNB-19 CNS, 82.7% [8.25 µM]. The growth with U251 CNS was 61.3% [8.25 µM]; in the assay with PC-3 prostate, 66.9% [8.25 µM]; with SK-MEL-5 melanoma, 85.5% [8.25 µM]; with UACC-62 melanoma, 91.6% [8.25 µM]; in the assay with SK-MEL-28 melanoma, 80.3% [8.25 µM]; in the assay on SK-MEL-2 melanoma it was 92.3% [8.25 µM].
